VDR inh: inhibitors of human vitamin D receptor; Potency, µM, hits mostly inhibitors; VDR-SRC2-3 peptide fluorescence polarization, 2 h; P11473; hit rate 0.93% among 400,000
Target sequence (P11473 whole entry, looked up): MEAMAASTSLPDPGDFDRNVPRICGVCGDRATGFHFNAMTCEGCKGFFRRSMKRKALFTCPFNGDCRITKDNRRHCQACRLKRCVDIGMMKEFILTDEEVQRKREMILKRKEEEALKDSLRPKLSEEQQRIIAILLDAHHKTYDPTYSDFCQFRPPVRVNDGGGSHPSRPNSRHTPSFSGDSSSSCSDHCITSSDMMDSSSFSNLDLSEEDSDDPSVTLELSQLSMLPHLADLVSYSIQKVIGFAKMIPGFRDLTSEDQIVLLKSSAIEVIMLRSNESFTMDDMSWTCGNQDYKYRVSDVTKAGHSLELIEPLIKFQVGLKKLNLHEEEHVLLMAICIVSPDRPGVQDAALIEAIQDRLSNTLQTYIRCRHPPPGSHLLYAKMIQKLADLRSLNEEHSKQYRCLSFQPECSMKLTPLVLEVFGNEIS
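Fluorescence polarization assay measuring small-molecule disruption of VDR binding to the coregulator peptide SRC2-3. Compounds were pin-transferred (23 nl) into the reagent mix and incubated 2 h at room temperature before reading.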
PLK1 PBD block: blocks phosphopeptide binding to human PLK1 polo-box domain | AID 720504 | hit rate 2.8% among 360,000 | Potency, µM, most hits filed as inhibitors | P53350 | Plk1 PBD binding of FITC phosphopeptide, fluorescence polarization; note: series mostly up to about 57 µM; nearly all actives have a fitted effect of over 65% in size
Sfp PPTase inh: Sfp phosphopantetheinyl transferase inhibition; hit rate 3.5% among 310,000; Q9F4F7; Potency, µM, usual class: inhibitors; Biochemical Sfp PPTase activity, qHTS; AID 1490;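 note: the enzyme is Sfp with the accession as filed and its product quenches rhodamine fluorescence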
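With Hepes-Na pH 7.6 buffer containing 10 mM MgCl2, Sfp (15 nM) modified BHQ-2-YbbR (12.5 uM) using rhodamine-CoA (5 uM). Two reads 30 minutes apart at 525/598 nm yielded each well's rate.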
CCT chaperon mod: cytosolic chaperonin activity modulation; purified chaperonin ATPase assay, HTRF ADP detection, 30 min; activity change, % (no concentration beside the values), hits read low; hit rate 0.3% among 360,000; in the data active = activity change below about -30%
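First, chaperonin was dispensed at 40 nM or 20 nM final depending on batch activity. Next, compounds were pinned at 76 uM and ATP added at 10 uM. After 30 min at 37 °C, ADP detection reagents ran 30 min at ambient temperature.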
MmCpn inh: blocks the Methanococcus maripaludis chaperonin Mm-Cpn; purified Mm-Cpn ATPase, ADP Transcreener TR-FRET; Potency, µM (top dose mostly 76.9 µM), most hits filed as inhibitors; hit rate 0.031% among 330,000; AID 504842; note: nearly all actives have a fitted effect of over 80% in size
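ATPase read-out: TR-FRET ADP immunoassay (anti-ADP Eu cryptate vs ADP-d2), ex 320 nm, em 590/665 nm; signal drops as ADP forms. Enzyme 25 nM, ATP 10 uM, 30 min at 37°C after 10 min compound preincubation.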
G9a inh: G9a (human) methyltransferase inhibition | hit rate 8.8% among 350,000 | G9a H3K9 monomethylation, AlphaScreen, 2 h | Potency, µM (series often up to 102 µM), usual class: inhibitors | AID 504332; note: nearly all actives have a fitted effect of over 75% in size
Target sequence (Q96KQ7 913-1193 limits assumed): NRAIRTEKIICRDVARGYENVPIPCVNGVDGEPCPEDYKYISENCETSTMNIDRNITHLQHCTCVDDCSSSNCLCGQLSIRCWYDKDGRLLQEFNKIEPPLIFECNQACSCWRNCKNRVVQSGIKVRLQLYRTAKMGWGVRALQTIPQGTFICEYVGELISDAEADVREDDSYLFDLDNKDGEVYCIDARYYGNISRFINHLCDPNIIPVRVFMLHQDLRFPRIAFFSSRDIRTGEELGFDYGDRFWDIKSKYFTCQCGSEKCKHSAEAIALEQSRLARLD
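Enzyme 20 nM + cpd, 15 min RT; add b-H3K9 pep 500 nM / SAM 20 uM; 2 h RT; anti-H3K9me1 Ab 0.5 ug/mL + SA donor / anti-rabbit acceptor beads 20 ug/mL each, 10 min; AlphaScreen read.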
Numbers stand for hits; – = inactive; ? = inconclusive; · = no result given; ! = not confirmed by another sample; [ ] = another dose, or the depositor's remark. In the library only some 10% were active in any assay of this set; here they are far more common. Unless noted, calls come from the whole dose curve; as a rule, active = well fitted curve in the direction sought with a large enough effect; inconclusive = small, poorly fitted or top-dose-only effect, or another doubt; inactive = no such curve, though single readings can be large; an effect the other way counts as inactive or inconclusive.

SMILES	VDR inh	PLK1 PBD block	Sfp PPTase inh	CCT chaperon mod	MmCpn inh	G9a inh
CCCCN1C(=O)/C(=C2\SC(N3CCCCC3)=NC2=O)c2ccccc21	–	23.8µM	44.7µM	–	–	15.8µM
CCSc1nnc2c(n1)OC(c1ccc(OC)c(OC)c1)N(C(C)=O)c1ccccc1-2 (configuration not stated)	–	·	·	·	·	–
O=C(CSc1cccc[n+]1[O-])c1ccccc1Br	–	–	–	–	–	0.5µM
CSC1=NC(C)(C)C=C(/C=C/c2c(Cl)cccc2Cl)N1	–	–	–	–	–	40µM
Cn1c(SCC(=O)Nc2ccc3c(c2)oc2ccccc23)nnc1-c1ccccc1	–	–	–	–	–	2µM
Cc1cccc(NC(=O)c2oc3ccc(S(=O)(=O)N4CCCCC4)cc3c2C)c1C	–	·	·	·	·	?
COc1ccc(N2CCN(C(CNC(=O)C(=O)NCc3ccc(C)cc3)c3cccnc3)CC2)cc1 (configuration not stated)	–	·	·	·	·	–
CNc1c2cccc(C)c2nc2c(C(=O)NCCN(C)C)cccc12	–	16.8µM	·	–	·	·
COc1cc(/C=N/N=C2/SCC(=O)N2c2ccc(O)cc2)ccc1O	18µM	3µM	–	–	–	–
CCCSC1=NC2(CCN(C(=O)NC3CCCCC3)CC2)N=C1c1ccc(OC)cc1	–	·	·	·	·	?
CCC(=O)/C=C1/Sc2ccc(OC)cc2N1CCO	?	13.4µM	–	–	–	–
CCCC/C=C/C(NC(=O)Oc1cccc(C(F)(F)F)c1)c1ccccc1 (configuration not stated)	·	·	–	·	·	·
Cc1ccc(S(=O)(=O)NC(Cc2ccccc2)C(=O)NN)cc1 (configuration not stated)	–	–	–	–	–	·
COc1ccc(N=Nc2n(C)c3ccccc3[n+]2C)cc1	·	·	50µM	·	–	·
c1ccc(-c2ccc(N3CC4(CCNCC4)C3)cc2)cc1	–	·	?	·	·	–[12.7 µM]
Cc1ccccc1N(C)C(=O)c1noc2c1COc1ccccc1-2	–	·	·	·	·	–
CC1C/C(=N/Nc2ccc([N+](=O)[O-])cc2[N+](=O)[O-])CC(C)(C)C1 (configuration not stated)	–	–	–	–	–	10µM
O=C(CCCN1C(=O)CCC1=O)Nc1ccccc1F	–	?	79µM	–	–	56µM
Cc1ccccc1NC(=O)Cn1c(SCC(=O)Nc2ccc(F)cc2)nc2ccccc21	–	·	·	·	·	–[12.7 µM]
Nc1nc(CSC(=S)N2CCN(c3ccccc3)CC2)nc(Nc2ccccc2)n1	–	–	–	–	–	45µM
O=C(CN1C(=O)CC(c2ccccc2)Sc2ccccc21)Nc1cccc(Cl)c1 (configuration not stated)	–	·	·	·	·	–
CC(OC(=O)CC1Sc2ccccc2NC1=O)C(=O)N(C)Cc1ccccc1 (configuration not stated)	–	19µM	·	–	·	·
OCCNc1nc(Nc2ccc(Cl)cc2)nc(N2CCCC2)n1	–	·	·	·	·	·
COC(=O)[C@@]1(Cc2ccc(OC)cc2)[C@H]2c3cc(C(=O)N4CCCC4)n(CCc4c[nH]c5ccc(O)cc45)c3C[C@H]2CN1C(=O)c1ccccc1	·	·	–	·	–	50µM
CC(C)CN(C(=O)CSc1nn(-c2ccc(Cl)cc2)c(=S)s1)C1CCS(=O)(=O)C1 (configuration not stated)	–	–	–	–	–	20µM
SMILES	VDR inh	PLK1 PBD block	Sfp PPTase inh	CCT chaperon mod	MmCpn inh	G9a inh
COc1ccc(CCNCC(O)COc2cccc(Br)c2)cc1OC (configuration not stated)	–	–	–	–	–	·
Cc1noc(NS(=O)(=O)c2ccc(NC(=O)c3cnc4scc(C)n4c3=O)cc2)c1C	–	–	–	–	–	50µM
COc1ccc2nc(N=Nc3ccc(N(C)C)cc3)sc2c1	–	–	–	–	–	22µM
O=C(NNc1ccccc1)/C(=C\c1cccnc1)NC(=O)c1ccccc1	–	–	–	–	–	4µM
N/C(=N\OS(=O)(=O)c1ccc2ccccc2c1)c1ccncc1	–	–	–	–	–	20µM
CCc1ccccc1NC(=O)N1CC(CC)Oc2ccc(Cl)cc21 (configuration not stated)	–	·	·	·	·	–
CN(CC(=O)NCc1ccco1)S(=O)(=O)c1cccc2cccnc12	–	–	–	–	–	71µM
CCC1CCCCN1S(=O)(=O)c1ccc(NC(=O)c2nc(SC)ncc2Cl)cc1 (configuration not stated)	–	·	·	·	·	–
c1csc(-c2nn3c(Cn4nnc5ccccc54)nnc3s2)c1	–	–	–	–	–	?
O=C(C1CCCN(Cc2ccccc2F)C1)N1CCc2ccccc2C1 (configuration not stated)	–	–	–	–	–	–[12.7 µM]
COc1ccccc1N1CCN(C(=O)CSc2nc3ccccc3nc2Cc2ccccc2)CC1	–	·	·	·	·	–
Oc1ccc(Cl)cc1-c1cc(-c2ccccc2Cl)[nH]n1	–	–	–	–	–	–
C/C=C/c1ccc(OCCCCOc2c(OC)cccc2OC)c(OC)c1	–	–	?	–	–	–
CN(Cc1ccco1)c1ncnc2ccc(-c3cccc(Cl)c3)cc12	·	·	·	·	–	–[12.7 µM]
Cc1ccc(/C([O-])=C(/C(=S)NCc2ccccc2)[n+]2cccc(CO)c2)cc1[N+](=O)[O-]	–	?	?	–	–	28µM
O=C(NC(=S)Nc1ccc(-c2ccccc2)cc1)c1ccccc1	–	–	·	–	·	·
N#C/C(=C\c1ccc(Br)cc1)c1nc(-c2cc3cc(Br)ccc3oc2=O)cs1	–	·	·	·	·	–
COc1cccc(NC(=O)Cn2c(=O)n(Cc3nc(-c4ccccc4)no3)c(=O)c3ccccc32)c1	–	·	·	·	·	–
COc1ccc(C2c3c(-c4ccccc4O)n[nH]c3C(=O)N2CCc2ccccc2)cc1 (configuration not stated)	–	·	·	·	·	–
CCOc1ccc2nc3c(cc2c1)CN(CCCO)C(=NCCOC)S3	–	10.6µM	–	–	–	31.6µM
Cc1cccc(N2CCN(C(=O)c3cc4c(=O)[nH]c5ccc(C)cc5c4s3)CC2C)c1 (configuration not stated)	–	·	·	·	·	?
Cc1nc(C)c(/C(O)=C\c2nc3ccc([N+](=O)[O-])cc3oc2=O)o1	–	–	56.2µM	–	–	?
NC(=O)N/N=C/c1coc2ccc3ccccc3c2c1=O	–	–	–	–	–	–
Cc1csc(CN(C)C(=O)CC2C(=O)NCCN2Cc2ccc(Cl)c(F)c2)n1 (configuration not stated)	–	–	–	–	–	39.8µM
Cc1ccc(S(=O)(=O)n2c3ccc(Cl)cc3c3nc(C)sc32)cc1	–	27µM	–	–	–	?
O=[N+]([O-])c1ccc(/C=N/n2c(-c3ccccc3)n[nH]c2=S)cc1	–	?	?	–	–	0.56µM
Oc1c(C(c2ccc(Cl)cc2)N2CCOCC2)sc2nc(-c3ccco3)nn12 (configuration not stated)	–	·	·	·	·	?
COc1cccc(CNC(C)C(=O)Nc2ccc3c(c2)OCCO3)c1 (configuration not stated)	–	–	–	–	–	45µM
